The nature of test [1]: NCI Yeast Anticancer Drug Screen. Data for the rad50 strain (AID 155).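 Further: 0% = growth of vehicle-only cultures of the same strain.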 To be noted: S. cerevisiae rad50 strain growth inhibition, stronger effect = higher value. In a few lines: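 Relative growth inhibition (compound vs vehicle) was measured in yeast with a defined repair-gene alteration.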
Test [2] is described as follows: NCI Yeast Anticancer Drug Screen. Data for the mec2-1 strain (AID 157). To be noted: S. cerevisiae mec2-1 strain, stronger effect = higher value. In a few lines:
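Each compound was tested on mec2-1 yeast, a strain altered in DNA damage repair or cell cycle control. Growth inhibition is reported relative to vehicle.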

A short description of test [3]: NCI Yeast Anticancer Drug Screen. Data for the sgs1 mgt1 strain (AID 161).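 Further: 0% = growth of cultures given vehicle only.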 To be noted: S. cerevisiae sgs1 mgt1 strain, stronger effect = higher value. Summed up:
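Inhibition of yeast growth, normalised to vehicle-treated controls, is reported for a strain bearing genetic alterations in DNA damage repair.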

A short description of test [4]: NCI Yeast Anticancer Drug Screen. Data for the cln2 rad14 strain (AID 165).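 Further: 0% = growth equal to vehicle treated cultures.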 To be noted: S. cerevisiae cln2 rad14 strain, stronger effect = higher value. In a few lines: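 Test compounds were added to cln2 rad14 yeast cultures; inhibition of growth was then determined by comparison with vehicle treatment.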
The nature of test [5]: NCI Yeast Anticancer Drug Screen. Data for the bub3 strain (AID 167). To be noted: S. cerevisiae bub3 mutant strain, stronger effect = higher value. Summed up: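 Screening used yeast with an engineered genetic alteration affecting cell cycle control. Compound-exposed cultures were compared with vehicle cultures, and reduced growth was taken as inhibition.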
Test [6] can be described thus: NCI Yeast Anticancer Drug Screen. Data for the mlh1 rad18 strain (AID 175). To be noted: S. cerevisiae mlh1 rad18 strain growth inhibition, stronger effect = higher value. Summed up:
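Inhibition values reflect reduced growth of mutant yeast versus vehicle-treated controls following compound exposure; the mutations affect DNA damage repair.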

Where [7] appears, read: at 5.0 µM (retest, dose inferred, filed as 0.5).
Where [8] appears, read: at 50.0 µM (retest, dose inferred, filed as 5.0).

About 79,000 compounds went through this panel and 15% of them were active in at least one assay; those are over-represented in the sample as a whole. A number with no mark means an inactive call. Calls of active or inactive are those of the source. No stated cut-off is given here; in the data, active means growth inhibition above about 70%; inactive means the rest.

Take `CN(C)[C@@H]1C(=O)C(C(=O)NCNc2nc3n[nH]nc3c(=O)[nH]2)=C(O)[C@@]2(O)C(=O)C3=C(O)c4c(O)cccc4[C@@](C)(O)[C@H]3C[C@@H]12`: the growth inhibition was -1% in test [1] (setting [7]); 9% in test [1] (setting [8]); -5.65% in test [1] (at 50.0 µM); -4% in test [2] (setting [7]); 6% in test [2] (setting [8]); 11.2% in test [2] (at 50.0 µM). In addition, the growth inhibition in test [3] (setting [7]) is -7%; in test [3] (setting [8]), 3%; in test [3] (at 50.0 µM), -7%; in test [4] (setting [7]) it was 1%; in test [4] (setting [8]) it was -8%; in test [4] (at 50.0 µM) it was 11.6%. For the same compound, the growth inhibition in test [5] (setting [7]) is 7%; in test [5] (setting [8]), 14%; in test [5] (at 50.0 µM), -10.6%; in test [6] (setting [7]), 1%; in test [6] (setting [8]), 4%; in test [6] (at 50.0 µM), -4.9%.

With `N#CSc1ccc(Nc2ccc(SC#N)cc2)cc1`, the growth inhibition in test [1] (setting [7]) was 98% (active); in test [1] (setting [8]), 98% (active); in test [1] (at 50.0 µM) it was 98.4% (active); in test [2] (setting [7]), 99% (active); in test [2] (setting [8]) it was 99% (active); in test [2] (at 50.0 µM), 97.6% (active). Moreover, the growth inhibition is 99% (active) in test [3] (setting [7]); 99% (active) in test [3] (setting [8]); 98.4% (active) in test [3] (at 50.0 µM); 99% (active) in test [4] (setting [7]); 98% (active) in test [4] (setting [8]); 97.7% (active) in test [4] (at 50.0 µM). The growth inhibition in test [5] (setting [7]) was 98% (active); in test [5] (setting [8]), 97% (active); in test [5] (at 50.0 µM), 98.2% (active); in test [6] (setting [7]), 99% (active); in test [6] (setting [8]), 94% (active); in test [6] (at 50.0 µM) it was 97.8% (active).

In the case of `FC(F)(F)c1ccc(NC(=S)SCc2ccc(Cl)cc2)cc1`, the growth inhibition in test [1] (setting [7]) is 8%; in test [1] (setting [8]), 99% (active); in test [1] (at 50.0 µM), 99.3% (active); in test [2] (setting [7]), 5%; in test [2] (setting [8]), 99% (active); in test [2] (at 50.0 µM), 99.7% (active). Also, the growth inhibition in test [3] (setting [7]) is 13%; in test [3] (setting [8]) it was 99% (active); in test [3] (at 50.0 µM), 99.5% (active); in test [4] (setting [7]) it was -3%; in test [4] (setting [8]), 98% (active); in test [4] (at 50.0 µM) it was 99.4% (active). Besides, the growth inhibition was 26% in test [5] (setting [7]); 99% (active) in test [5] (setting [8]); 99.5% (active) in test [5] (at 50.0 µM); 17% in test [6] (setting [7]); 99% (active) in test [6] (setting [8]); 99.5% (active) in test [6] (at 50.0 µM).

Take `O=C(O)/C=C/C(=O)Nc1cccc2c1C(=O)c1ccccc1-2`: the growth inhibition was 18% in test [1] (setting [7]); 89% (active) in test [1] (setting [8]); 92.3% (active) in test [1] (at 50.0 µM); -18% in test [2] (setting [7]); 93% (active) in test [2] (setting [8]); 97.9% (active) in test [2] (at 50.0 µM). Moreover, the growth inhibition in test [3] (setting [7]) was 35%; in test [3] (setting [8]), 95% (active); in test [3] (at 50.0 µM) it was 97.3% (active); in test [4] (setting [7]), 8%; in test [4] (setting [8]) it was 96% (active); in test [4] (at 50.0 µM) it was 89.7% (active). Also, the growth inhibition in test [5] (setting [7]) was 17%; in test [5] (setting [8]), 93% (active); in test [5] (at 50.0 µM), 95.9% (active); in test [6] (setting [7]), 34%; in test [6] (setting [8]) it was 97% (active); in test [6] (at 50.0 µM), 96.1% (active).

Take `COc1nc(N)c(N=O)c(OCc2ccccc2)n1`: the growth inhibition in test [1] (setting [7]) was 83% (active); in test [1] (setting [8]), 97% (active); in test [1] (at 50.0 µM), 89% (active); in test [2] (setting [7]) it was 99% (active); in test [2] (setting [8]), 98% (active); in test [2] (at 50.0 µM), 92.6% (active). Further, the growth inhibition was 62% in test [3] (setting [7]); 57% in test [3] (setting [8]); 91.4% (active) in test [3] (at 50.0 µM); 55% in test [4] (setting [7]); 98% (active) in test [4] (setting [8]); 89.8% (active) in test [4] (at 50.0 µM). For the same compound, the growth inhibition in test [5] (setting [7]) is 97% (active); in test [5] (setting [8]) it was 98% (active); in test [5] (at 50.0 µM), 91.6% (active); in test [6] (setting [7]), 99% (active); in test [6] (setting [8]), 97% (active); in test [6] (at 50.0 µM), 89.3% (active).

Consider `O=C1c2cc([N+](=O)[O-])cc3cc([N+](=O)[O-])cc(c23)C(=O)N1CCCNCCNCCCN1C(=O)c2cc([N+](=O)[O-])cc3cc([N+](=O)[O-])cc(c23)C1=O`, for which the growth inhibition in test [1] (setting [7]) is 85% (active); in test [1] (setting [8]), 93% (active); in test [1] (at 50.0 µM), 61%; in test [2] (setting [7]), 32%; in test [2] (setting [8]), 96% (active); in test [2] (at 50.0 µM), 77.4% (active). Also, the growth inhibition in test [3] (setting [7]) is 93% (active); in test [3] (setting [8]), 94% (active); in test [3] (at 50.0 µM), 80.9% (active); in test [4] (setting [7]), 22%; in test [4] (setting [8]) it was 92% (active); in test [4] (at 50.0 µM), 83% (active). Also, the growth inhibition was 9% in test [5] (setting [7]); 95% (active) in test [5] (setting [8]); 83.7% (active) in test [5] (at 50.0 µM); 66% in test [6] (setting [7]); 91% (active) in test [6] (setting [8]); 77.3% (active) in test [6] (at 50.0 µM).

On to `CCCCCCCCCCNC(=O)C[n+]1cccc(C(=O)Nc2ccccc2)c1`, for which the growth inhibition is 4% in test [1] (setting [7]); 99% (active) in test [1] (setting [8]); 99.7% (active) in test [1] (at 50.0 µM); 10% in test [2] (setting [7]); 100% (active) in test [2] (setting [8]); 99.8% (active) in test [2] (at 50.0 µM). Moreover, the growth inhibition in test [3] (setting [7]) is -13%; in test [3] (setting [8]), 100% (active); in test [3] (at 50.0 µM), 99.9% (active); in test [4] (setting [7]) it was 3%; in test [4] (setting [8]), 99% (active); in test [4] (at 50.0 µM) it was 99.2% (active). Further, the growth inhibition is -1% in test [5] (setting [7]); 99% (active) in test [5] (setting [8]); 99.6% (active) in test [5] (at 50.0 µM); 28% in test [6] (setting [7]); 100% (active) in test [6] (setting [8]); 99.8% (active) in test [6] (at 50.0 µM).

For the origin of these results see PubChem BioAssay (NCI).
